Compound activity as filed in PubChem.
Only some compounds are listed: those with a hit (about 0.84% of all), similar ones and a draw of the others.
p97 inhibitor: human p97 ATPase inhibition; recombinant p97 ATPase, Kinase-Glo ATP luminescence, 3 h; 0.42% of 220,000 active; P55072; inhibition, % at 8 µM; in the data active means inhibition above about 15%;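 further: 0% = DMSO vehicle and 100% = wells lacking enzyme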
Target sequence (P55072 whole entry, looked up): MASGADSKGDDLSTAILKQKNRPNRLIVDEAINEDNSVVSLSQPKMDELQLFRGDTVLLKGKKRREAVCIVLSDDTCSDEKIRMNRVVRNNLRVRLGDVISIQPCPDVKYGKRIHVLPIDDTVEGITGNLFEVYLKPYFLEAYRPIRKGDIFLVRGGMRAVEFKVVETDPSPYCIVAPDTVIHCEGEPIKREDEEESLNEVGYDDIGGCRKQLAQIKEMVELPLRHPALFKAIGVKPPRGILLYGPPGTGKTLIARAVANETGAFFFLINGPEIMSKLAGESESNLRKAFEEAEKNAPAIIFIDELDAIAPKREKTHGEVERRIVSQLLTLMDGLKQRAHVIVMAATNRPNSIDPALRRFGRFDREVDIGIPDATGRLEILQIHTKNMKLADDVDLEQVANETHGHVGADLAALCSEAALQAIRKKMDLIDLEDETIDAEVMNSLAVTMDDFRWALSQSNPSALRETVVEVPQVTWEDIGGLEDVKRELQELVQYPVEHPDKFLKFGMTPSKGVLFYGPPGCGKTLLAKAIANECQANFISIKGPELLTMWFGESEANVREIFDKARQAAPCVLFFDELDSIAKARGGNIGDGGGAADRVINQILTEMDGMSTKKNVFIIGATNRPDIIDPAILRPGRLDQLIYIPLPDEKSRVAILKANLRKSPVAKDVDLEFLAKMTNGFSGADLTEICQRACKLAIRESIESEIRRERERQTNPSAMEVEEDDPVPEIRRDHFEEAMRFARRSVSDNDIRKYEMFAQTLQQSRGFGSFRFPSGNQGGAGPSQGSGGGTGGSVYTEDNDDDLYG
S1P3 antagonist: S1P3 (human) receptor antagonism | Q99500 | CHO S1P3 NFAT-BLA reporter, FRET fluorescence, antagonist mode | inhibition, % at 4.98 µM | 0.27% of 170,000 active | AID 485;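 active means inhibition above the plate cutoff, the mean inhibition of test wells on that plate plus 3 SD, cut at about 28% in these data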;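 further: cells challenged with S1P at its EC80 of 0.8 µM; blue over green emission ratio from cleaved BLA substrate after 4 h stimulation; 0% = S1P-stimulated wells and 100% = unstimulated DMSO-only wells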
G6PDH counter: L. mesenteroides G6PDH inhibition counter-screen; Purified L. mesenteroides G6PDH, diaphorase/resazurin coupled fluorescence, 45 min; inhibition, % at 5 µM; 0.12% of 200,000 active; in the data active means inhibition above about 50%
Redox H2O2 prof: compounds producing H2O2 with reducing agent – biochemical, NIH compound library profiling, artefact control for MLSCN library redox annotation, primary screen; activation, % at 10 µM; 0.03% of 200,000 active; DTT-dependent redox cycling H2O2, phenol red/HRP absorbance; 100% = 100 µM peroxide control, 0% = buffer;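 active means activation of at least 50% relative to the plate's high and low controls in the primary single-dose screen; inactive means activation below 50%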;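 further: compound incubated with DTT at 0.8 mM final as the reducing agent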
TbHK1 inh: T. brucei hexokinase 1 inhibition | recombinant TbHK1, G6PDH-coupled NADH A340 | inhibition, % at 10 µM | 0.11% of 220,000 active;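 active means inhibition of 50% or more in the single-dose primary screen; inactive means inhibition below 50%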
p97 inh conf: confirmation of human p97 ATPase inhibitors; recombinant p97 ATPase, Kinase-Glo ATP luminescence; shares compounds with p97 inhibitor; AID 1517; inhibition, % at 8 µM; 44% of 760 active;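 active means percent inhibition of p97 ATPase above a set limit, the primary screen's mean plus 3 SD, cut at about 15% in these data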;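 further: 0% = DMSO wells and 100% = wells lacking p97 protein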
* marks the source's active call; other numbers are inactive results.

`CC1CCCN(C(=O)c2cc(N3C(=O)C4C5CCC(C5)C4C3=O)ccc2Cl)C1` (configuration not stated) gave p97 inhibitor 2.8, S1P3 antagonist -0.8, G6PDH counter 10.3, Redox H2O2 prof 0.1 and TbHK1 inh 2.5.
Screening O=C(O)CCCN(Cc1cccc(Br)c1)S(=O)(=O)c1ccc(Br)cc1 returned p97 inhibitor 2.7, S1P3 antagonist 7.2, G6PDH counter 2.0, Redox H2O2 prof -1.7 and TbHK1 inh -4.9.
CCOC(=O)c1cc([N+](=O)[O-])c([N+](=O)[O-])cc1NC(C)=O was read as p97 inhibitor 15.8*, S1P3 antagonist 7.4, G6PDH counter 5.5, Redox H2O2 prof 0.5, TbHK1 inh -16.8 and p97 inh conf 35.3*.
O=c1c(Cc2ccc(F)cc2)c(O)ccn1C1CC1 was read as p97 inhibitor -2.7, G6PDH counter 36.9, Redox H2O2 prof -1.7 and TbHK1 inh -6.0.
For Cc1ccsc1C=Nc1ccc(O)cc1 the results were p97 inhibitor 25.0*, S1P3 antagonist 2.2, G6PDH counter 33.5, Redox H2O2 prof 1.4, TbHK1 inh 3.5 and p97 inh conf 2.9.
CCOC(=O)C1=C(c2ccccc2)NC(N)=NC1c1ccc(OCc2ccc(Cl)cc2)c(OC)c1 (configuration not stated) was read as p97 inhibitor 20.2*, S1P3 antagonist -6.6, TbHK1 inh 43.8 and p97 inh conf 28.2*.
For COC(=O)C(CCSC)NS(=O)(=O)c1ccc(Cl)cc1 (configuration not stated) the results were p97 inhibitor 3.6, S1P3 antagonist -2.8, G6PDH counter 9.0, Redox H2O2 prof 0.2 and TbHK1 inh 3.6.
CCOC(=O)c1sc(NC(=O)c2cccs2)nc1C was read as p97 inhibitor 2.1, G6PDH counter 6.1, Redox H2O2 prof 2.9 and TbHK1 inh 8.0.
CCc1ccc(/C=N/NC(=O)Cc2cccn2C)cc1 was read as p97 inhibitor 4.9, S1P3 antagonist 4.7 and TbHK1 inh -6.2.
For CC(C)CN(C(=O)CN1CCCCCC1)c1c(N)n(CC(C)C)c(=O)[nH]c1=O the results were p97 inhibitor 2.0, S1P3 antagonist 8.3, G6PDH counter 23.1, Redox H2O2 prof 2.7 and TbHK1 inh 0.8.
COc1ccc(/C=N\NC(=O)c2cc(O)c(O)c(O)c2)cc1CN1CCN(c2ccc(F)cc2)CC1 was read as p97 inhibitor 16.6*, S1P3 antagonist -5.6, G6PDH counter -20.0, Redox H2O2 prof 0.6, TbHK1 inh -13.5 and p97 inh conf 25.9*.
For C(=C\c1ccccc1)/CNn1cnnc1 the results were p97 inhibitor 5.0, S1P3 antagonist -3.3, G6PDH counter 0.4, Redox H2O2 prof -0.1 and TbHK1 inh 0.8.
Screening C[n+]1cccc2cccc([O-])c21 returned p97 inhibitor 36.8*, S1P3 antagonist 2.1, TbHK1 inh -4.0 and p97 inh conf 19.6*.
For COc1ccccc1C(=O)Oc1cc(N)n(S(=O)(=O)c2ccc(C)cc2)n1 the results were p97 inhibitor 28.9*, S1P3 antagonist 5.9, G6PDH counter 3.0, Redox H2O2 prof 0.0, TbHK1 inh -0.6 and p97 inh conf 39.4*.
`Cc1ccc(NC(=O)COC(=O)CCc2nc3ccccc3c(=O)[nH]2)cc1Cl` gave p97 inhibitor 16.3*, S1P3 antagonist -11.3, G6PDH counter -1.2, Redox H2O2 prof -0.5, TbHK1 inh 5.8 and p97 inh conf 1.4.
For CCCCC(=O)NC(=S)Nc1cc(C(=O)O)ccc1OC the results were p97 inhibitor 17.8*, S1P3 antagonist -11.9, G6PDH counter 7.6, Redox H2O2 prof -0.1, TbHK1 inh 4.1 and p97 inh conf 9.7.
O=C(/C=C/c1ccco1)NCC1OCCc2ccccc21 (configuration not stated) was read as p97 inhibitor 8.8, S1P3 antagonist 11.6 and TbHK1 inh -2.0.
`Cc1csc(NC(=O)c2ccncc2)n1` gave p97 inhibitor 2.9, S1P3 antagonist -4.3 and TbHK1 inh -22.1.
